Test results: PubChem BioAssay (Tox21)
“And” between values parts separate entries of the source, which are not always exact repeats. Identical values can stand only once. Inconclusive results are not listed. More than one record can exist for a structure, and the calls need not agree. The source made the active and inactive calls. Unless noted, calls follow the shape of the dose curve; as a rule, active = well fitted curve in the direction sought with a large enough effect in the repeat runs; inconclusive = weak or mixed curves; inactive = no such curve, though single readings can be large; an effect the other way counts as inactive or inconclusive.

Assays:
[1] = biological target: Progesterone receptor (Homo sapiens) (UniProt P06401); test: qHTS assay to identify small molecule antagonists of the progesterone receptor (PR) signaling pathway (AID 1346795; active = well fitted inhibition curve with a large enough effect in the signal ratio in the repeat runs, not every such curve was filed as active; the % refers to the signal ratio; also: potency is read from the fitted curve at half-maximal effect)
In short: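 In HEK293T cells bearing the PR-UAS-bla reporter, compound effects on promegestone-driven (1 nM) beta-lactamase expression are assessed after 16 hr using a fluorescent FRET substrate incubated 2 hr at room temperature.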

[2] = qHTS assay to identify small molecule antagonists of the progesterone receptor (PR) signaling pathway - cell viability counter screen (AID 1346798); also: series mostly up to about 92 µM; nearly all actives have a fitted effect of over 50% in size
In short: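 Following a 4 hr attachment, PR-UAS-bla HEK293T cells in charcoal-stripped FBS medium were exposed to compounds with R5020 for 16 hr; CellTiter-Glo was added and luminescence read after 30 min at room temperature.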

[3] = qHTS assay to identify small molecule agonists of the progesterone receptor (PR) signaling pathway - cell viability counter screen (AID 1346799; calls by dose curve; also: nearly all actives have a fitted effect of over 45% in size)
In short: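 Here, 3,000 PR-UAS-bla HEK293T cells per well were treated with compounds for 16 hr after a 6 hr preincubation at 37C and 5% CO2; cell viability is the CellTiter-Glo luminescence signal.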

[4] = qHTS assay to identify small molecule antagonists of the TGF-beta/Smad signaling pathway - cell viability counter screen (AID 1346824); also: nearly all actives have a fitted effect of over 50% in size
In short: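 SBE-bla HEK 293T cells, incubated overnight, then compound plus 0.25 ng/mL TGF-beta1 (stock added) for 5 hr at 37 C. Viability was read in the same wells by CellTiter-Glo luminescence after 30 min at room temperature.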

[5] = qHTS assay to identify small molecule agonists of the TGF-beta/Smad signaling pathway - cell viability counter screen (AID 1346829); also: top concentration of the series differs between compounds; nearly all actives have a fitted effect of over 45% in size
In short: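 Here the cytotoxicity of library compounds is measured in SBE-bla HEK 293T cells treated for 5 hr, using CellTiter-Glo added to wells already read for the beta-lactamase reporter.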

[6] = qHTS assay to identify small molecule agonists of the TGF-beta/Smad signaling pathway (AID 1346859; active = well fitted activation curve with a large enough effect in the signal ratio in the repeat runs, not every such curve was filed as active; the % refers to the signal ratio; also: series mostly up to about 77 µM)
In short: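 Each well held 4,000 SBE-bla HEK 293T cells incubated overnight before compound addition; 5 hr later the cleavable FRET substrate went on for 2 hr at room temperature, and fluorescence was read at two emissions.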

[7] = biological target: Thyrotropin-releasing hormone receptor (Homo sapiens) (UniProt P34981); test: qHTS assay to identify small molecule antagonists of the thyrotropin-releasing hormone receptor (TRHR) signaling pathway (AID 1346877; active = well fitted inhibition curve with a large enough effect in the repeat runs, not every such curve was filed as active; also: series mostly up to about 51 µM)
In short: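 Calcium signal in dye-loaded TRHR/HEK293 cells; compounds added 5 min before TRH (1 nM final); fluorescence monitored 3 min at 1 s steps.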

[8] = biological target: Thyrotropin-releasing hormone receptor (Homo sapiens) (UniProt P34981); test: qHTS assay to identify small molecule agonists of the thyrotropin-releasing hormone receptor (TRHR) signaling pathway (AID 1346891; calls by dose curve; also: series mostly up to about 58 µM)
In short: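 Screening of agonists relied on calcium signalling in HEK293 cells expressing human TRHR: dye loading 2 h at 37 °C preceded compound addition and a 3-min fluorescence time course.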

[9] = Human pregnane X receptor (PXR) small molecule agonists, qHTS cell viability counter screen (AID 1346977); also: nearly all actives have a fitted effect of over 50% in size; also: potency is read from the fitted curve at half-maximal effect
In short: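 Tox21 qHTS format; PXR-Luc HepG2, 2,000/well, charcoal-stripped FBS 5%. Cpd exposure 24hr. Read: CellTiter-Fluor fluorescence, multiplexed with luciferase.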

[10] = Caspase-3/7 induction in HepG2 cells by small molecules, qHTS assay (AID 1346978); also: nearly all actives have a fitted effect of over 15% in size
In short: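 Wild-type HepG2 cells, 2,000/well, settled 5 hr at 37 C and 5% CO2, then compound-treated for 17 hr; caspase-3/7 activity read by luminescent Caspase-Glo 3/7 after 30 min at room temperature.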

[11] = Caspase-3/7 induction in CHO-K1 cells by small molecules, qHTS cell viability counter screen (AID 1346979); also: nearly all actives have a fitted effect of over 35% in size; also: potency is read from the fitted curve at half-maximal effect
In short: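 CellTiter-Fluor viability check, qHTS format: wild-type CHO-K1, 16hr compound treatment, 1hr reagent incubation, fluorescence read.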

[12] = Caspase-3/7 induction in CHO-K1 cells by small molecules, qHTS assay (AID 1346980); also: nearly all actives have a fitted effect of over 15% in size
In short: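 Wild-type CHO-K1 cells exposed to compounds for 17hr at 37 C, 5% CO2. Caspase-3/7 activity then measured by Caspase-Glo 3/7 luminescence after 30min at room temperature.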

[13] = biological target: Nuclear receptor subfamily 1 group I member 2 (Homo sapiens) (UniProt O75469); test: Human pregnane X receptor (PXR) small molecule agonists, qHTS assay (AID 1346982); also: nearly all actives have a fitted effect of over 35% in size; also: potency is read from the fitted curve at half-maximal effect
In short: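 Tox21 qHTS; PXR-Luc HepG2; compounds pinned from DMSO; 24 hr, 37 C; ONE-Glo luciferase detection, 30 min room temperature.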

[14] = biological target: Nuclear receptor subfamily 1 group I member 2 (Rattus norvegicus) (UniProt Q9R1A7); test: Rat pregnane X receptor (rPXR) activation by small molecules, qHTS assay (AID 1346983); settings: rPXR luciferase reporter cells, One-Glo luminescence, 24 h; stronger effect = higher value; also: nearly all actives have a fitted effect of over 20% in size
In short: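 Cell-based rPXR activation assay: rPXR cells, 2,000 per well, rested 5hr at 37 C, then exposed to compounds in DMSO for 24 hr at 37 C. Luciferase activity read by One-Glo luminescence after 30 min at room temperature.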

[15] = biological target: Nuclear receptor subfamily 1 group I member 2 (Homo sapiens) (UniProt O75469); test: CYP3A4 induction through human pregnane X receptor (PXR) by small molecules, qHTS assay (AID 1346984); also: nearly all actives have a fitted effect of over 40% in size
In short: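 Cells (DPX-2; HepG2 with PXR element plus CYP3A4-promoter luciferase) settled 5hr, then were treated 24hr at 37C. A 3hr, 3uM-final Luciferin-IPA step preceded luminescence measurement with One-Glo.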

[16] = biological target: Nuclear receptor subfamily 1 group I member 2 (Homo sapiens) (UniProt O75469); test: Human pregnane X receptor (PXR) activation by small molecules, qHTS assay (AID 1346985); also: nearly all actives have a fitted effect of over 40% in size; also: potency is read from the fitted curve at half-maximal effect
In short: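 DPX-2 cells (HepG2 co-transfected with a PXR response element and a CYP3A4-promoter luciferase construct) were seeded at 2,000 per well, rested 5 hr at 37C, then exposed to DMSO-dissolved compounds for 24 hr. Activation was read as luciferase luminescence.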

[17] = biological target: Acetylcholinesterase (Homo sapiens) (UniProt P22303); test: Acetylcholinesterase (AChE) small molecule antagonists: colormetric cell-based qHTS assay (AID 1347395; calls by dose curve; also: nearly all actives have a fitted effect of over 30% in size; also: potency is read from the fitted curve at half-maximal effect)
In short: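 AChE inhibition read colorimetrically via DTNB–thiocholine in SH-SY5Y cells. Compound 30 min, substrate 90 min, both 37 C.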

[18] = biological target: Acetylcholinesterase (Homo sapiens) (UniProt P22303); test: Acetylcholinesterase (AChE) small molecule antagonists: enzyme-based qHTS assay (AID 1347397; calls by dose curve; also: nearly all actives have a fitted effect of over 55% in size; also: potency is read from the fitted curve at half-maximal effect); settings: Potency: AChE enzyme activity inhibition; outcome: AChE enzyme activity inhibition
In short: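 In this quantitative HTS, compounds from the Tox21 10K collection were preincubated 30 min at ambient temperature with recombinant human AChE dispensed at 50 mU/mL. Hydrolysis of acetylthiocholine was then followed for 10 min by DTNB colour development.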

[19] = biological target: Acetylcholinesterase (Homo sapiens) (UniProt P22303); test: Acetylcholinesterase (AChE) small molecule antagonists: fluorescence cell-based qHTS assay (AID 1347398; calls by dose curve; also: nearly all actives have a fitted effect of over 50% in size; also: potency is read from the fitted curve at half-maximal effect); settings: Potency: AChE activity; outcome: AChE activity
In short: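 Cells (SH-SY5Y) attached overnight, were dosed with compound or DMSO vehicle for 30 min at 37 C, and then incubated 40 min at room temperature with acetylthiocholine and Thiolite Green; green fluorescence indexed AChE activity.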

[20] = Caspase-3/7 induction in HepG2 cells by small molecules, qHTS cell viability counter screen (AID 1346981); also: nearly all actives have a fitted effect of over 30% in size; also: potency is read from the fitted curve at half-maximal effect
In short: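 After a 5-hr attachment period at 37 C and 5% CO2, wild-type HepG2 cells received compounds in DMSO. Sixteen hours later CellTiter-Fluor was dispensed and the fluorescent signal quantified after a further hour.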
% is scaled to controls: 0 for no effect and ±100 for the full control effect.

Sequence of Nuclear receptor subfamily 1 group I member 2 (Rattus norvegicus) (Q9R1A7 whole entry, looked up): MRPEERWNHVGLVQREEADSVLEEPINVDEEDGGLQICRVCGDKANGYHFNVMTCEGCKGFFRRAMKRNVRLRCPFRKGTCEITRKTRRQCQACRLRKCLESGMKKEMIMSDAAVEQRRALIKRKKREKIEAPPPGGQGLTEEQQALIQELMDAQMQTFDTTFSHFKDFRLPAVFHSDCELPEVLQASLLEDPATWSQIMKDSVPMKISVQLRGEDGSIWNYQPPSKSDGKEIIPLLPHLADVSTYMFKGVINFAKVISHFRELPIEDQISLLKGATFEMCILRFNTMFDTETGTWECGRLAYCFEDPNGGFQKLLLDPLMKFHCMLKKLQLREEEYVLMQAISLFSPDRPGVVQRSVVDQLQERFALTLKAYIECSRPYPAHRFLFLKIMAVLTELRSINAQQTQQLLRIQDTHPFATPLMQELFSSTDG
Sequence of Progesterone receptor (Homo sapiens) (P06401 whole entry, looked up): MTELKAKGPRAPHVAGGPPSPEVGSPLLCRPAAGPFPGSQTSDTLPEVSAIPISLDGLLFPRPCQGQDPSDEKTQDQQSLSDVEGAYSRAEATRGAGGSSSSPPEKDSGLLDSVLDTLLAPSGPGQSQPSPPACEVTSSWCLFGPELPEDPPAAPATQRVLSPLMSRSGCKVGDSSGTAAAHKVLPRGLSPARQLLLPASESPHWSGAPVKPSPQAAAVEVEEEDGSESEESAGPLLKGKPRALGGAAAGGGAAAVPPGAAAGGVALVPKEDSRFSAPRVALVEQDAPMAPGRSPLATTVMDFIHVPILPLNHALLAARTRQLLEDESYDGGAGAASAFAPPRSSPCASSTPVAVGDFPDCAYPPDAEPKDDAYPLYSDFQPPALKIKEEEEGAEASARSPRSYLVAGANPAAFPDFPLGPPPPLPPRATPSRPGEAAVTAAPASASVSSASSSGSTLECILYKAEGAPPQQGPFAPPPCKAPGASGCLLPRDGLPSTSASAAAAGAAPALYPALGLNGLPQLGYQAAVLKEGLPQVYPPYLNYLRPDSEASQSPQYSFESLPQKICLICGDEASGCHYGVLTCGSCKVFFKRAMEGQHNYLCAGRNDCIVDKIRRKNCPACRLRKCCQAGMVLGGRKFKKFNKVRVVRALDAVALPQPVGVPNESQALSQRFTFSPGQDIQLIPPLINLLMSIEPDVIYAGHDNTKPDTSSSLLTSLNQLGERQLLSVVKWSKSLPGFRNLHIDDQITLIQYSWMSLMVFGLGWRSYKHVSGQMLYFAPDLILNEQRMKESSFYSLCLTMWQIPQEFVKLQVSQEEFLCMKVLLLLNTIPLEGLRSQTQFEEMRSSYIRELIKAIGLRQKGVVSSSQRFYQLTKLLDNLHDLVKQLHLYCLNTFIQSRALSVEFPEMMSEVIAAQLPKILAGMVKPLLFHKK
Sequence of Thyrotropin-releasing hormone receptor (Homo sapiens) (P34981 whole entry, looked up): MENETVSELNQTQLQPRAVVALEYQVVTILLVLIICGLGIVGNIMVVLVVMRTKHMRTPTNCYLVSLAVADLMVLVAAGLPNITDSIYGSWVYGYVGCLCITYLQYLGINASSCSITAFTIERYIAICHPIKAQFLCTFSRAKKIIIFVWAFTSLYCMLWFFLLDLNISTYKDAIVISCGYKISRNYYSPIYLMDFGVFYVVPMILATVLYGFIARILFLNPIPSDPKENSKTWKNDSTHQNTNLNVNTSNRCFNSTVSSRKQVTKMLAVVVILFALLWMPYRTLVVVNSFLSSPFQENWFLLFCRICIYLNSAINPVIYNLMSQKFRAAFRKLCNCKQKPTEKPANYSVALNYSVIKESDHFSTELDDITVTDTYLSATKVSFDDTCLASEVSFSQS
Sequence of Acetylcholinesterase (Homo sapiens) (P22303 whole entry, looked up): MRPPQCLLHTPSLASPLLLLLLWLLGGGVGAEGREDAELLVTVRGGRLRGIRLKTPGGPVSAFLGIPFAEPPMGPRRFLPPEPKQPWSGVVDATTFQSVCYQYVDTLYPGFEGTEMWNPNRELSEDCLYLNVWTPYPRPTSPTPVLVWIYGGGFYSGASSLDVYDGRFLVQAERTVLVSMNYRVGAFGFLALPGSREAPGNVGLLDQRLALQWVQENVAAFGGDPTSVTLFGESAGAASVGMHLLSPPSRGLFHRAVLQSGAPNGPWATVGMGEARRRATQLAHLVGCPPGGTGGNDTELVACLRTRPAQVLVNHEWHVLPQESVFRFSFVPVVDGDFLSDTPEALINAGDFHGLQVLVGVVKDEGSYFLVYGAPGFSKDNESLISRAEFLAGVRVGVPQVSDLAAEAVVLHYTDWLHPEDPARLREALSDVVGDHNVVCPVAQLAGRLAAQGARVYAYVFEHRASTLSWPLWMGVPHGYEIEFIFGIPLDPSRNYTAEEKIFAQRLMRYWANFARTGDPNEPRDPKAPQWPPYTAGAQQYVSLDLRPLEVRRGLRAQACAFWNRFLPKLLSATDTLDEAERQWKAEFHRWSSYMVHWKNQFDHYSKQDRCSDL
Sequence of Nuclear receptor subfamily 1 group I member 2 (Homo sapiens) (O75469 whole entry, looked up): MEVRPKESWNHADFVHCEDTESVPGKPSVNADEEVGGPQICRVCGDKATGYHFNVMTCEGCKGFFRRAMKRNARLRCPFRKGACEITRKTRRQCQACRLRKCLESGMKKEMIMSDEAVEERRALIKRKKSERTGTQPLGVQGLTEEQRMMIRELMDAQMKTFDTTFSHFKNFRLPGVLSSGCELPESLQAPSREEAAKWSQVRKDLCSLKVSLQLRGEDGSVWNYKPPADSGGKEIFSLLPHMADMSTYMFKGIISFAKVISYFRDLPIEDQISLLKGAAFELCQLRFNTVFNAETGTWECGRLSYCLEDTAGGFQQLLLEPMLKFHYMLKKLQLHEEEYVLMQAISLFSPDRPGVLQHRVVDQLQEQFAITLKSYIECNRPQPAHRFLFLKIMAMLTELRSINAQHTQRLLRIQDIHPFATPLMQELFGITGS

CC[N+]1(C)CCCC(OC(=O)C(O)(c2ccccc2)c2ccccc2)C1 (configuration not stated)
inactive: Potency [1] | Potency [2] | Potency [3] | Potency [4] | Potency [5] | outcome [6] | Potency [7] | outcome [8] | Potency [9] | Potency [10] | Potency [11] | Potency [12] | Potency [13] | max activation [14] 2.38% | outcome [15] | Potency [16] | Potency [17] | Potency [18] | Potency [19]

CCOP(=O)(SC(C)CC)N1CCSC1=O (configuration not stated)
inactive: Potency [1] | Potency [2] | Potency [3] | Potency [4] | Potency [5] | outcome [6] | Potency [7] | outcome [8] | Potency [9] | Potency [10] | Potency [11] | Potency [12] | Potency [20] | Potency [17] | Potency [18] | Potency [19]

CC(C)OC(=O)Cc1ccccc1
inactive: Potency [1] | Potency [2] | Potency [3] | Potency [4] | Potency [5] | outcome [6] | Potency [7] | outcome [8] | Potency [9] | Potency [10] | Potency [11] | Potency [12] | Potency [20] | Potency [13] | Potency [17] | Potency [18] | Potency [19]

CCCCC(CC)CO[N+](=O)[O-] (configuration not stated)
inactive: Potency [1] | Potency [2] | Potency [3] | Potency [4] | Potency [5] | outcome [6] | Potency [7] | outcome [8] | Potency [9] | Potency [10] | Potency [11] | Potency [12] | Potency [20] | Potency [13] | Potency [17] | Potency [18] | Potency [19]

COc1ccc2c(c1OC)C(=O)O[C@H]2[C@@H]1c2cc3c(cc2CCN1C)OCO3
inactive: Potency [1] | Potency [2] | Potency [3] | Potency [4] | Potency [5] | outcome [6] | Potency [7] | outcome [8] | Potency [10] | Potency [12] | Potency [18] | Potency [19]
active: Potency [11] 11.9 µM | Potency [20] 11.9 µM

CCC1CCC(=O)O1 (configuration not stated)
inactive: Potency [1] | Potency [2] | Potency [3] | Potency [4] | Potency [5] | outcome [6] | Potency [7] | outcome [8] | Potency [9] | Potency [10] | Potency [11] | Potency [12] | Potency [17] | Potency [18] | Potency [19]

CC(C)(C)NCC(O)c1ccccc1Cl (configuration not stated)
inactive: Potency [1] | Potency [2] | Potency [3] | Potency [4] | Potency [5] | outcome [6] | Potency [7] | outcome [8] | Potency [9] | Potency [10] | Potency [11] | Potency [12] | Potency [20] | Potency [13] | max activation [14] -2.03% | outcome [15] | Potency [16] | Potency [17] | Potency [18] | Potency [19]

COC1CC(=C(c2cccs2)c2cccs2)C[N+](C)(C)C1 (configuration not stated)
inactive: Potency [1] | Potency [2] | Potency [3] | Potency [4] | Potency [5] | outcome [6] | Potency [7] | outcome [8] | Potency [9] | Potency [10] | Potency [11] | Potency [12] | Potency [20] | max activation [14] -1.69% | outcome [15] | Potency [16] | Potency [17] | Potency [18] | Potency [19]

CCCCCBr
inactive: Potency [1] | Potency [2] | Potency [3] | Potency [4] | Potency [5] | outcome [6] | Potency [7] | outcome [8] | Potency [9] | Potency [10] | Potency [11] | Potency [12] | Potency [13] | Potency [17] | Potency [18] | Potency [19]

CN(C)N
inactive: Potency [1] | Potency [2] | Potency [3] | Potency [4] | Potency [5] | outcome [6] | Potency [7] | outcome [8] | Potency [9] | Potency [10] | Potency [11] | Potency [12] | Potency [20] | Potency [13] | Potency [17] | Potency [18] | Potency [19]

NCCc1cc(O)c(O)cc1O
inactive: Potency [1] | Potency [2] | Potency [3] | Potency [4] | Potency [5] | outcome [6] | Potency [7] | outcome [8] | Potency [9] | Potency [10] | Potency [20] | max activation [14] -4.9% | outcome [15] | Potency [16] | Potency [17] | Potency [18] | Potency [19]

CC(Oc1cccc(Cl)c1)C(=O)O (configuration not stated)
inactive: Potency [1] | Potency [2] | Potency [3] | Potency [4] | Potency [5] | outcome [6] | Potency [7] | outcome [8] | Potency [9] | Potency [10] | Potency [11] | Potency [12] | Potency [20] | Potency [13] | Potency [17] | Potency [18] | Potency [19]

CC(C)(C)OOC(C)(C)CCC(C)(C)OOC(C)(C)C
inactive: Potency [1] | Potency [2] | Potency [3] | Potency [4] | Potency [5] | outcome [6] | Potency [7] | outcome [8] | Potency [9] | Potency [10] | Potency [11] | Potency [12] | Potency [20] | Potency [13] | Potency [17] | Potency [18] | Potency [19]

CN1C[C@H](C(=O)N[C@]2(C)O[C@@]3(O)[C@@H]4CCCN4C(=O)[C@H](Cc4ccccc4)N3C2=O)C=C2c3cccc4[nH]cc(c34)C[C@H]21
inactive: Potency [2] | Potency [3] | Potency [4] | Potency [5] | outcome [6] | Potency [7] | outcome [8] | Potency [10] | max activation [14] -2.24% | outcome [15]
active: Potency [9] 39.8 µM | Potency [11] 30.8 µM and 18 µM | Potency [20] 30.8 µM and 22.6 µM | Potency [13] 2.74 µM and 4.03 µM | Potency [16] 2.51 µM | Potency [17] 1.01 µM and 8.32 µM | Potency [18] 5.67 µM | Potency [19] 0.505 µM
48.8 µM (active) and inactive: Potency [1]

O=C(O)C(Cl)(Cl)Br
inactive: Potency [1] | Potency [2] | Potency [3] | Potency [4] | Potency [5] | outcome [6] | Potency [7] | outcome [8] | Potency [9] | Potency [10] | Potency [11] | Potency [12] | Potency [20] | Potency [13] | Potency [17] | Potency [18] | Potency [19]
